The text below walks through data of PubChem BioAssay.

The test can be described thus: MM1S cell viability effects, profiling panel, calcein-AM fluorescence, 48 h, basal (AID 1165).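 Also: viability of MM1S multiple myeloma cells under basal unstimulated conditions; test concentration not given here.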 The conditions noted are these: higher = more signal.
For the molecule `CC(=O)NCCCC[C@@H]1NC(=O)[C@@H]2C[C@H](C(=O)NCCCCCNC(=O)CS)[C@H](c3cccc(OCCO)c3)N2C1=O`, the z-score was 0.28. Consider `COc1ccccc1CN1C(=O)c2ccccc2[C@@]2(Cc3ccccc3N(CC(C)C)C2=O)[C@@H]1c1ccc(CO)cc1`, for which the z-score was -0.481.

For `CC(CO)N1C(=O)[C@@H]2C3C(=O)OCCC/C=C\[C@H]3OC23C=CCN(C(C)(C)C)C(=O)[C@@H]13` (stereo not given in full), the z-score was 1.41. To `CC1(C)[C@@H]2CC(C(O)C3C=CC4C(=O)N(Cc5ccccc5)C(=O)C4N3n3cnnc3)=C[C@H]1C2` (stereo not given in full) belongs -0.0282; to `O=C1C[C@@](C(=O)NC2CC2)(c2ccc([N+](=O)[O-])cc2)[C@@H](c2ccc(CO)cc2I)N1C1CCCCC1`, -1.77.

Turning to `NC(=O)NCC#Cc1ccc2c(c1)[C@]1(C(=O)N2)[C@H](C(=O)Nc2nc3ccccc3s2)[C@H]2C(=O)O[C@H](c3ccccc3)[C@H](c3ccccc3)N2[C@@H]1c1ccccc1OCCO`, the z-score was -0.513.

As to `O=C1c2ccccc2[C@](Cc2ccccc2I)(C(=O)NCC(F)(F)F)[C@H](c2ccc(CO)cc2)N1Cc1ccccc1Cl`, the z-score is -1.06. For `CCC[C@@H]1C[C@@]1(CCC)[C@@H](NS(=O)(=O)c1cccc2cccnc12)c1ccc(Cl)cc1`, the z-score is 0.0781. Take `CCCC[C@@H]1C[C@H]1[C@@H](NC(=O)c1ccco1)c1ccc(-c2ccccc2)cc1`: the z-score was -0.15.

`Cc1ccc(S[C@]2(C(=O)NCCCN(C)C)CC(=O)N(Cc3cc(C(F)(F)F)cc(C(F)(F)F)c3)[C@@H]2c2ccc(CO)cc2)cc1`: the z-score was -0.47.

Take `C=C[C@@H](COC(=O)OC(C)(C)C)N(Cc1ccc(OC)cc1)S(=O)(=O)c1ccc(Br)cc1`: the z-score is -3.08.

On to `COCCOC(=O)N1C(=O)[C@@]2(c3cc(C#CCC(C(=O)OC)C(=O)OC)ccc31)[C@H](C(=O)N1CCN(c3ncccn3)CC1)[C@H]1C(=O)O[C@H](c3ccccc3)[C@H](c3ccccc3)N1[C@@H]2c1ccccc1OCCO`, for which the z-score is -0.748. As to `CN1C(=O)C2C=CC(C(O)c3ccccc3)N(N(c3ccccc3)c3ccccc3)C2C1=O` (stereo not given), the z-score was 0.0913. The same measure for `COc1ccc([Si](C)(C)[C@H]2[C@H](CC(=O)N3Cc4ccccc4C[C@H]3CO)O[C@@]3(C(=O)N(Cc4cccc(N5CCC5=O)c4)c4ccccc43)[C@@H]2C)cc1`: -2.68; for `C=CCC(OC(C)=O)[C@@H]1[C@@H](N(Cc2ccc(-c3cccc(C(F)(F)F)c3)o2)C(=O)c2ccc(C)cc2)c2cc(OCCCO)ccc2N1C(=O)Cc1ccc2ccccc2c1` (stereo not given in full): -0.886. For the molecule `Oc1ccc2cc[n+](Cc3sc4ccccc4c3Cl)cc2c1`, the z-score is 0.241.

In the case of `COC(=O)C(CC#Cc1ccc2c(c1)[C@]1(C(=O)N2)[C@H](c2ccc(OCCO)cc2)N2[C@H](c3ccccc3)[C@H](c3ccccc3)OC(=O)[C@H]2[C@@H]1C(=O)N1CCc2cc(OC)c(OC)cc2C1)C(=O)OC`, the z-score was -0.952. `COc1ccc(CCNC(=O)[C@@]2(Sc3ccc(C)cc3)CC(=O)N(C(C)C)[C@@H]2c2ccc(CO)cc2I)cc1`: the z-score is -3.07. Take `CN(C)CCCC[C@@H]1NC(=O)[C@@H]2C[C@H](C(=O)NCCCCCCN)[C@H](c3cccc(OCCO)c3)N2C1=O`: the z-score is -0.304. On to `C=CCN1C(=O)[C@]2(O[C@H](CCn3cc([C@H](O)c4ccccc4)nn3)[C@@H]([Si](C)(C)c3ccc(OC)cc3)[C@@H]2C)c2ccccc21`, for which the z-score is -2.65. In the case of `COC(=O)C(CC#Cc1ccc2c(c1)[C@]1(C(=O)N2)[C@H](C(=O)Nc2nc3ccccc3s2)[C@H]2C(=O)O[C@H](c3ccccc3)[C@H](c3ccccc3)N2[C@@H]1c1ccc(O)cc1)C(=O)OC`, the z-score is -1.15. As for `COc1cc2c(cc1O)C(c1cccs1)N(C)CC2` (stereo not given), the z-score is 0.405. Regarding `C=CC[C@]1(C(=O)NCc2ccccc2)N=C(c2ccc(OCCCO)cc2)O[C@H]1c1ccccc1N=[N+]=[N-]`, the z-score was -1.77. The same measure for `O=C(c1ccccc1)N1Cc2ccccc2C[C@@]2(COC(c3ccc(OCCCO)cc3)=N2)C1=O`: -0.516; for `C=C[C@H](C)[C@@H](OC(=O)Nc1ccc(OC)cc1)c1ccc(O)c2ccccc12`: -2.78.

As for `CCC(CC)C(O)C1C=CC2C(=O)NC(=O)C2N1Nc1ccc(Cl)cc1Cl` (stereo not given), the z-score is -1.38. With `COc1ccc(C#Cc2ccc3c(c2)[C@]2(C(=O)N3)[C@H](c3ccccc3OCCO)N3[C@H](c4ccccc4)[C@H](c4ccccc4)OC(=O)[C@H]3[C@@H]2C(=O)Nc2nc3ccccc3s2)cc1`, the z-score was -2.43.

As for `O=C(CS)NCCCCCCNC(=O)[C@@H]1C[C@@H]2C(=O)N[C@@H](Cc3ccccc3)C(=O)N2[C@@H]1c1cccc(OCCO)c1`, the z-score is -0.204. To `CC(C)N1C(=O)c2ccccc2[C@](C)(C(=O)NCCN2CCOCC2)[C@@H]1c1ccc(CO)cc1` belongs -1.69; to `CCCC=C(CCC)[C@@H](NC(=O)c1cccs1)c1ccc(C(F)(F)F)cc1`, -1.41. Turning to `C[N+](C)(C)CCCCNC(=O)[C@@H]1C[C@@H]2C(=O)N[C@@H](Cc3ccccc3)C(=O)N2[C@@H]1c1cccc(OCCO)c1`, the z-score is 0.367. As to `Cc1ccc(S[C@]2(C(=O)NC3CC3)CC(=O)N(Cc3ccccc3)[C@@H]2c2ccc(CO)cc2I)cc1`, the z-score is -1.99. To `CCOC(=O)C1=C[C@@H](C(C)(C)C)N(S(=O)(=O)c2ccc(C)cc2)[C@H]1c1ccc(F)cc1` belongs -1.55. As to `COc1ccc(C(O)C2C=CC3C(=O)N(Cc4ccccc4)C(=O)C3N2n2cnnc2)cc1OCc1ccccc1` (stereo not given), the z-score was 0.195.

As to `CC1CC/C=C\[C@H]2OC34C=CCN(C(C)(C)C)C(=O)[C@H]3N(CCO)C(=O)[C@@H]4C2C(=O)O1` (stereo not given in full), the z-score was 1.16.
